Screens from PubChem.
Pf growth 96h = P. falciparum growth inhibition at 96 hours | P. falciparum luciferase reporter growth, 96 h | Potency, µM (series often up to 28.7 µM), for inactives: at the top dose activity change, negative = inhibition, hits mostly inhibitors | 6.9% of 320,000 active; note: potency is the fitted concentration of half-maximal effect; % is set by controls: 0 for no effect and ±100 for the full control effect
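P. falciparum expressing integrated firefly luciferase grown in erythrocytes (2% hematocrit, 0.05% parasitemia final) with compounds for 96 hours at 37 C, 5% CO2. Growth inhibition read as loss of luminescence after adding luciferase detection reagent.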
Pf growth 48h = inhibits P. falciparum growth in the first generation, 48 h | P. falciparum luciferase growth in erythrocytes, 48 h | Potency, µM (doses to about 28.7 µM), inactives show at the highest dose activity change, negative = inhibition, usual class: inhibitors | 5.9% of 310,000 active | AID 504832; note: potency is the fitted concentration of half-maximal effect; % is set by controls: 0 for no effect and ±100 for the full control effect
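Compounds are pin-transferred into medium, infected erythrocytes (2% hematocrit, 0.1% parasitemia final) are added, and plates sit one parasite generation at 37 C in 5% CO2. Detection reagent is then added and luminescence measured.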
HCV inh = blocks hepatitis C virus; Huh7.5.1 HCVcc-Cre infection, luciferase reporter, 44 h; Potency, µM (titrated, usually from 41.8 µM), without a hit: at the top dose activity change, negative = inhibition, actives largely listed as inhibitors; 3.4% of 340,000 active; AID 651820; note: potency is the fitted concentration of half-maximal effect; % is set by controls: 0 for no effect and ±100 for the full control effect
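Seed cells (1,000/well) for 4 h; treat with compound and infect with HCVcc-Cre, moi about 0.5. Incubate 44 h, then detect luciferase activity.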
CHX counter = counter-screen hit for Shiga toxin inhibitors, cycloheximide | cell reporter, cycloheximide protein synthesis inhibition counterscreen | AID 2314 | 12% of 300,000 active | max response, %; in the data active = max response mostly above about 13%, no sharp cut-off; inactive = mostly below about 14%; note: read at 38.3 µM for the half of the compounds with a filed dose; 0% is about no effect
Shiga toxin inh = Shiga toxin inhibition; Vero cells, Shiga toxin protein synthesis inhibition reporter; inhibition, % at 38.7 µM; 9.2% of 290,000 active; in the data active = inhibition mostly above about 28%, no sharp cut-off; inactive = mostly below about 43%; note: 0% is about no effect
HCMV antiviral = inhibitors of human cytomegalovirus; HFF cells, HCMV-luciferase reporter, 72 h; hits give low values; activity change, negative = inhibition, % at 57.5 µM; 4.5% of 410,000 active; AID 1259415; in the data active = activity change below about -60%; inconclusive = no clear call, values can overlap the other calls; inactive = above about -39%; note: % is set by controls: 0 for no effect and ±100 for the full control effect
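Two-dose cell screen: HFF monolayers treated with compounds and infected with luciferase-expressing HCMV at 1 PFU/cell, 72 h at 37C, then lysed for luciferase measurement.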
* = called active by the depositor; ? = inconclusive; / = no result shown; + = active, no number; [ ] = another dose, or the depositor's remark. Sampled rows, rich in hits. Any-hit rate of the full collection: about 21%. Unless noted, calls come from the whole dose curve; as a rule, active = well fitted inhibition curve with a large enough effect; inconclusive = small, poorly fitted or top-dose-only effect, or another doubt; inactive = no such curve, though single readings can be large or run the other way.

SMILES	Pf growth 96h	Pf growth 48h	HCV inh	CHX counter	Shiga toxin inh	HCMV antiviral
CCOC(=O)c1ccc(NC(=O)CSc2nnc(Cc3cccs3)n2C)cc1	8.3µM*	?	?	-1	-3	28
CC(C)(C)n1nc2c(c1NC(=O)COc1ccc(Cl)cc1)CS(=O)(=O)C2	-98%	0%	-8%	20	113	22
CCOc1ccccc1N1CCN(Cc2cnc(-c3ccccc3)[nH]2)CC1	9.3µM*	13µM*	?	-1	-1	-13
COc1ccc(-c2csc(N3C(=O)C4C5c6ccccc6C(c6ccccc65)[C@@H]4C3=O)n2)cc1 (some centres not stated)	-3%	-9%	19%	-4	-6	?
O=C1Nc2ccccc2Nc2ccccc21	38%	/	4%	-3	-5	36
CCCn1c(=O)c(C(=O)NCCc2ccc(OC)cc2)c(O)c2ccccc21	?	2%	13µM*	-1	-3	7
COc1cccc2sc(N(C)c3ccccc3)nc12	-6%	/	25µM*	61*	86	38
O=C(Nc1ccccc1N1CCOCC1)c1cccnc1Cl	2%	-10%	9%	3	-4	25
CCCCOc1ccc(C(=O)NCC(=O)NCC(c2ccc(F)cc2)N2CCOCC2)cc1 (configuration not stated)	?	?	13%	/	/	-3
COc1ccc(CCCNC(=O)C2Cc3c(-c4cccc(NC(C)=O)c4)ccnc3O2)cc1 (configuration not stated)	/	/	/	/	/	-61*
Cc1ccc(C(=O)c2cn(Cc3ccccc3)c3ccccc3c2=O)cc1	/	/	/	/	/	-63*
COc1ccccc1-c1nnc(SCC(=O)NC2CCS(=O)(=O)C2)n1CCc1ccccc1 (configuration not stated)	5%	8%	19%	-2	-3	-34
O=[N+]([O-])c1cc(-c2cnc3ccccc3n2)ccc1Cl	42%	13%	-11%	14	17	52
CC(CCc1ccc(O)cc1)NCCC(c1ccccc1)c1ccccc1 (configuration not stated)	?	?	14µM*	-2	-7	-10
COc1ccccc1NC(=O)CSc1nnc2ccc(-c3ccccn3)nn12	?	?	5%[8.37 µM]	/	/	6
O=C(Cn1cnc2scc(-c3ccccc3)c2c1=O)NCc1ccco1	96%	-17%	-9%	7	-6	?
CC(C)CC(=O)Nc1ccc(C(=O)COc2ccc(-c3nnco3)cc2)cc1	2.1µM*	?	-17%	-3	19	69
C=CCc1cccc([C@@H]2[C@@H](C)CC[C@H]3C(=O)N4[C@@H](c5cc(OC)c(OC)c(OC)c5)c5[nH]c6ccccc6c5C[C@H]4C(=O)N23)c1	?	4.1µM*	7%[8.37 µM]	-3	-5	/
Nc1ccc(C(=O)Oc2ccc([N+](=O)[O-])cc2)cc1	21%	59%	6%	51*	105*	11
CCN(CC)CCNC(=O)c1ccc2c(c1NCCO)C(=O)c1ccccc1C2=O	4.7µM*	2.6µM*	0.89µM*	17	40*	-109*
c1ccc2c(c1)OCC(c1csc3ncnc(N4CCCC4)c13)O2 (configuration not stated)	9.3µM*	/	?	-2	-14	-24
CCC1=C(OC(=O)N(CC)CC)N2C(=O)OC(=NCC3CC3)[C@]2(Cc2ccccc2)[C@H]2C1=CC[C@H]1C(=O)NC(=O)[C@H]12	7.4µM*	10µM*	4%	-2	2	12
CCc1ccc(-c2nc(-c3cc4ccccc4oc3=O)sc2C)cc1	/	/	/	/	/	5
COC(=O)c1ccc(OCc2nc(N)nc(N3CCOCC3)n2)cc1	-27%	1%	9%	-6	24	47
CCC1=C(OC(=O)N(CC)CC)N2C(=O)OC(=NCCOC)[C@]2(Cc2ccccc2)[C@H]2C1=CC[C@H]1C(=O)NC(=O)[C@H]12	?	9.3µM*	11%	-6	4	31
SMILES	Pf growth 96h	Pf growth 48h	HCV inh	CHX counter	Shiga toxin inh	HCMV antiviral
CC1CN(CC(=O)c2ccccc2Cl)CC(C)O1 (configuration not stated)	54%	28%	8%	5	7	-61*
Cc1cc(N2CCCC2)ccc1/C=C1/C(=O)N(C)C(=S)N1C	7%	0%	?	7	16	-39
Cc1cc(C)cc(Nc2ncnc3nc[nH]c23)c1	?	-11%	?	17	41*	19
Cc1cc(C)c(OCC(=O)N(Cc2ccc(N(C)C)cc2)C2CCS(=O)(=O)C2)c(C)c1 (configuration not stated)	?	?	11%	2	-9	-24
COc1cc2c(c(OC)c1OC)-c1ccc(SC)c(=O)cc1C(NC(=O)C(F)(F)F)CC2 (configuration not stated)	/	/	-16%	/	/	-81*
C=CC[n+]1c(-c2ccc(OC)c(OC)c2)csc1NNC(=O)Nc1ccccc1	9.3µM*	7.4µM*	4µM*	-2	-17	?
O=C(c1n[nH]c(=O)c2ccccc12)N1CCN(S(=O)(=O)c2ccccc2Cl)CC1	5.9µM*	?	-6%	/	/	36
COC(=O)Cc1cn(-c2ncc(C(F)(F)F)cc2Cl)c2ccccc12	?	/	-12%	5	-10	-6
NC(=O)c1nsc(C(=O)N(Cc2cccnc2)C(C(=O)NC2CCCC2)c2ccc(F)cc2)c1N (configuration not stated)	12%	?	10%	-5	-5	30
COC(=O)[C@]12C[C@H](CC(=O)NCc3cccs3)C(=O)N(Cc3ccccc3)C1=C[C@H](C(C)C)O[C@@H]2C1CC1	/	/	/	/	/	-71*
CN(C)C(=O)c1ccc(NC(=O)c2ccccc2SCC(=O)N2CCCC2)cc1	-18%	-5%	8%	/	/	12
CCCCCNC(=O)C1(C)CCc2nc3cc(C)c(C)cc3n21 (configuration not stated)	/	/	/	/	/	-11
CCc1ccc(C(=O)CN2CCSC2=N)cc1	344%	278%	-13%	83*	71*	21
CCOc1cc2c(cc1OCC)-n1cccc1C(c1cc(OC)ccc1F)NC2 (configuration not stated)	2.9µM*	?	?	-5	-7	92
Cc1cc[n+](CC(=O)c2cc3ccccc3oc2=O)cc1	?	1%	19%	60*	+	-17
COc1cccc(C=Nc2ccc(N3CCOCC3)cc2)c1O	?	-2%	10%	-4	-4	-10
COc1ccc(-n2c(C)c(C)c3c(NCCCO)ncnc32)cc1	9%	17%	-18%	43*	71*	69
CCCC(=O)N1CCCC1(C)C(=O)Nc1cc(C)ccc1C (configuration not stated)	/	/	/	/	/	-3
Cc1onc(-c2ccccc2)c1C(=O)O/N=C(\N)c1ccc([N+](=O)[O-])o1	12µM*	?	11µM*	4	-3	-10
COc1cc(NC(=O)c2cccc(C)c2)c(OC)cc1NC(=O)CN1CCOCC1	-1%	?	?	7	-15	-36
O=C(CN1CCCCCC1)Nc1ccccc1	-11%	204%	10%	5	12	-36
O=[N+]([O-])c1cc(N=Nc2ccc3ccccc3c2)ccc1O	77%	150%	-2%	13*	/	26
